# Screening data deposited in PubChem by Center for Chemical Genomics, University of Michigan.
# CDC25B CDK2 inh – human CDC25B-CDK2/CyclinA binding inhibition. P30305+P24941. HTRF CDC25B-CDK2/CyclinA binding, anti-His/anti-Flag; active compounds read high. z-score (test concentration not listed). hit rate 0.72% among 94,000. AID 1259370; in the data active means z-score above about 3.2
# TAR Tat displ – HIV-1 TAR-Tat binding disruption; hit rate 0.6% among 100,000; z-score (concentration not given with the values); HIV-1 TAR RNA, Tat peptide displacement FRET; active compounds read high; AID 1259389; active means z-score of 3 or more in at least 2 runs
# * hit, by the source's call; . = not tested or not shown; ! = not active in a repeat. Only some compounds are listed: those with a hit (about 0.93% of all), similar ones and a draw of the others.
SMILES,CDC25B CDK2 inh,TAR Tat displ
O=c1cc(-c2ccccc2)oc2cc(O)c(O)cc12,.,29*
CNCCCCc1cnc(C)c2[nH]c3ccccc3c12,.,5*
CN(C)CCNc1cc(N2CCCC2)c2noc3c2c1C(=O)c1ccccc1-3,-0.79,1
Cc1c2c(=O)n(-c3ccccc3)[nH]c2cc(=O)n1Cc1cccnc1,2,1.2
CC1CCCN(c2cc(NC(C)C)c3c4c(onc24)-c2ccccc2C3=O)C1 (stereo unspecified),-0.58,0.41
CSc1nc2c(c(=O)[nH]1)C(c1cccc(O)c1)CC(=O)N2 (stereo unspecified),-2.4,2.8
CCc1ccc(NC(=O)CSc2nc(-c3ccc4c(c3)OCO4)nc3cc(=O)[nH]n23)cc1,.,7.4
O[C@H]1[C@H](O)[C@@H](O)C2OC[C@H]1O2,.,1
CCN1CCN(C(c2ccc(C(C)C)cc2)c2sc3nc(C)nn3c2O)CC1 (stereo unspecified),-1,.
COc1ccc(C(=O)c2c(N)c(-c3nc(-c4ccccc4)cs3)c3ccccn23)cc1,-0.57,3.6
CC1CCCC(NC(=O)C2(C)Cn3c(cc4occc43)C(=O)N2Cc2ccco2)C1C (stereo unspecified),.,4.2
CC1=CC(=O)N(c2nc(-c3ccc(Cl)cc3)cs2)C1=O,-1.3,.
CC(Cc1ccc(O)c(O)c1)C(C)Cc1ccc(O)c(O)c1 (stereo unspecified),.,6.2*
O=C(NCc1ccc2c(c1)OCO2)c1cc(-c2cccs2)nn1Cc1ccc(F)cc1,-1.6,-0.29
COc1ccc(-c2oc3cc(O[C@H]4O[C@H](CO)[C@@H](O)[C@H](O)[C@H]4O)c(OC)c(O)c3c(=O)c2OC)cc1O,.,2.3
O=C(Cn1nc2c(cc1=O)CCCC2)Nc1ccc2c(c1)OCO2,.,6.2*
COc1ccc(-c2c3c(=O)n(C)c(=O)n(C)c3c3n2-c2ccccc2NC3c2cc(O)ccc2O)cc1 (stereo unspecified),-1.8,21*
Cc1ccc(N2CCCS2(=O)=O)cc1NS(=O)(=O)c1ccc2c(c1)OCCO2,.,-0.33
CCOC(=O)c1nc2ccccc2[nH]c1=O,18*,-0.31
CCOc1ccccc1N1CN(Cc2ccco2)CNC1=S,-0.53,.
CCn1c(SCC(=O)Nc2nnc(C)s2)nnc1-c1cc2ccccc2o1,.,5.1*
Cc1ccc2c(c1)S/C(=C\c1sc3ccccc3[n+]1C)N2CCO,2.4,7.9*
Clc1ccccc1/C=C/c1nn2c(-c3ccncc3)nnc2s1,-0.92,0.36
Cc1ccc(S(=O)(=O)N(CC(=O)O)CC(O)Cn2c3ccccc3c3ccccc32)cc1 (stereo unspecified),-0.14,2.3
Cc1ccc2nc(C3=C(O)CN(c4ccc(OC(C)C)cc4)C3=N)[nH]c2c1,1.6,3
SMILES,CDC25B CDK2 inh,TAR Tat displ
CCCn1cnc2cc(NCc3ccc(C)cc3)ccc21,13*,0.51
CCc1nnc2sc(NC(=O)c3ccco3)nn12,-1.6,1.5
Cc1ncc(-c2ccc(S(=O)(=O)NCCC3=CCCCC3)cc2)o1,.,1.2
CCc1ccc(OCCCSc2nc(-c3cccs3)nc3cc(=O)[nH]n23)cc1,.,1.9
O=C(O)c1cc(N2C(=O)c3c(Cl)c(Cl)c(Cl)c(Cl)c3C2=O)ccc1Cl,8.6*,.
CC(=O)Oc1ccc(C2OC(=O)C(C)(C)C(=O)C23CCCCC3)cc1 (stereo unspecified),0.63,.
O=C(NCCN1CCCc2ccccc21)c1[nH]nc2c1COc1ccccc1-2,.,0.67
O=C(Nc1ccc2snnc2c1)NC1CCCCC1,-2,-0.4
CCOC(=O)c1ccc(N2CSC3=C(C#N)C(c4ccc(C)cc4)CC(=O)N3C2)cc1 (stereo unspecified),6.1*,-1.6
O=C1CC(c2ccco2)Cc2[nH]c(=O)c(-c3nc(-c4ccc(Br)cc4)cs3)cc21 (stereo unspecified),8.2*,3.7*
COc1ccc(OCCn2nnc3sc4c(c3c2=O)CCCC4)cc1,0.44,3.3*
CN(CC(=O)NC1CCCC1)S(=O)(=O)c1ccc2c(c1)CCCC(=O)N2,.,0.75
CC(C)[C@H](N)C(=O)N[C@H](C(=O)N[C@H](C(=O)O)C(C)C)C(C)C,.,-0.43
Cc1[nH]c2ccc(-c3nnc(SC(C)C(=O)Nc4ccc5c(c4)OCCO5)o3)cc2c1C (stereo unspecified),0.43,-2.1
Nc1ccc2nc(/C=C/c3ccccc3)[nH]c2c1,-2.8,-1.3
COC(=O)CC(C(=O)OC)P(=O)(O)CN(C)S(C)(=O)=O (stereo unspecified),4.5*,.
CCCCNc1ncnc2sc(C(=O)O)c(C)c12,.,0.95
CCc1ccccc1N1CSC2=C(C#N)C(c3cccs3)CC(=O)N2C1 (stereo unspecified),6.7*,-0.35
CCOC(=O)Cn1c2ccc(Cl)cc2c2nc3ccccc3nc21,19*,0.94
Cc1ccc(-c2ccccc2)n1-c1cccc2cccnc12,-2.5,-1.6
COc1ccccc1/C=C/c1nc(C#N)c(N2CCNCC2)o1,9.6*,-0.52
Cc1ccc(CS(=O)(=O)c2ncc(Cl)c(C(=O)Nc3nnc(C(C)C)s3)n2)cc1,5.5*,0.97
CC1CCCN(CCNc2cc(N(C)C)c3noc4c3c2C(=O)c2ccccc2-4)C1 (stereo unspecified),-2.1,9.3*
CC(C)NC[C@H](O)c1ccc(O)c(O)c1,0.23,.
CCOC(=O)c1c(C)oc2ncnc(N(CC(C)C)CC(C)C)c12,.,-1.6
SMILES,CDC25B CDK2 inh,TAR Tat displ
CCSc1nc(C)c(Cl)c(C)c1C#N,-1.8,.
Cc1cc(=O)c2c(O)c(O)ccc2o1,-2.2,.
CC1CC(C)CN(c2cc(NCCO)c3c4c(onc24)-c2ccccc2C3=O)C1 (stereo unspecified),-3.2,1.2
O=S(=O)(O)c1cc[n+]([O-])cc1,4.4*,.
CCc1nnc(NS(=O)(=O)c2ccc(NS(=O)(=O)c3ccc(C)cc3)cc2)s1,-0.79,.
COc1ccc2[nH]c(=O)cc(C(=O)O)c2c1,0.85,13*
O=c1c(O[C@@H]2OC([C@H](O)CO)[C@H](O)[C@H]2O)c(-c2ccc(O)c(O)c2)oc2cc(O)cc(O)c12 (stereo partly specified),.,27*
Nc1ccc(-c2nc3ccc(N)cc3[nH]2)cc1,-1.5,.
O=S1(=O)C[C@H](NCCc2c[nH]c3ccccc23)[C@@H](S(=O)(=O)c2ccc(Cl)cc2)C1,-1.4,0.15
CCCn1c2ccccc2c2cnn(CC(=O)NCC3CCCN3CC)c(=O)c21 (stereo unspecified),.,1.4
COCCNc1cc(N2CCN(C)CC2)c2noc3c2c1C(=O)c1ccccc1-3,-2.5,1.6
Cc1cc(C)nc(SN=C2C=C(Cl)C(=O)C(Cl)=C2)n1,15*,.
COc1ccc(Br)cc1C1CC(=O)N2CN(C)CSC2=C1C#N (stereo unspecified),5,3.3
COC(=O)c1ccc2c(c1)C1C=CCC1C(c1cccc3ccccc13)N2 (stereo unspecified),-0.77,-14
O=C1C[C@@H](c2ccc(O)c(O)c2)Oc2cc(O[C@H]3O[C@@H](CO)[C@H](O)[C@@H](O)[C@@H]3O)cc(O)c21,.,3.2
C[C@@H]1O[C@@H](OC2O[C@@H](COc3cc(O)c4c(=O)cc(-c5ccc(O)cc5)oc4c3)[C@@H](O)[C@@H](O)[C@@H]2O)[C@H](O)[C@H](O)[C@H]1O (stereo partly specified),.,1.2
CCCc1cc(=O)n2nc(N3CCC(C(=O)NCC4CCCO4)CC3)sc2n1 (stereo unspecified),-1.2,1.2
CCOC(=O)c1c(N)sc(SSc2sc(N)c(C(=O)OCC)c2C)c1C,4.4*,.
O=C1c2ccccc2C(=O)c2cc(NC(=O)C(Cl)(Cl)Cl)ccc21,16*,.
O=c1c(O)c(-c2cc(O)c(O)c(O)c2)oc2cc(O)ccc12,.,19*
COc1ccc(-c2c(N)n[nH]c2C)cc1OC,-2.2,0.76
